Source: PubChem BioAssay (Tox21)
Records with an inconclusive call do not appear. A call without a number means that no potency is given here. Calls of active or inactive are those of the source. Calls come from the whole dose curve.

Test: p53 small molecule agonists, cell-based qHTS assay with rat liver microsomes (AID 1963578)
Conditions: HCT-116 p53RE-bla, beta-lactamase ratio, 16 h; series mostly up to 66 µM
Text: U.S. Tox21 Program National Center for Advancing Translational Sciences [NCATS] Division of Preclinical Innovation [DPI] U.S. Environmental Protection Agency [EPA] National Institutes of Environmental Health Sciences [NIEHS] National Toxicology Program [NTP] U.S. Food and Drug Administration [FDA] Tox21 Assay Overview: p53, a tumor suppressor protein, is activated following cellular insult, including DNA damage and other cellular stresses. The activation of p53 regulates cell fate by inducing DNA repair, cell cycle arrest, apoptosis, or cellular senescence. The activation of p53, therefore, is a good indicator of DNA damage and other cellular stresses. […] The activation of the reporter gene under culture conditions can be detected by fluorescence intensity. This cell line was used to screen the Tox21 10K compound library in the condition of presence of rat liver microsomes and to identify agonists that activate the p53 signaling pathway after in vitro metabolic activation (Ooka et al., Archive of Toxicology 96:1975-1987, 2022).
Tox21 Assay Protocol Summary: The p53RE-bla cells were dispensed at 4,000cells/3ul/well in 1536-well black-clear bottom plates. After the assay plates were incubated at 37 C, 5% CO2 incubator for 5 hours, 23 nL of compounds dissolved in DMSO, positive controls or DMSO only was transferred to the assay plate. Following compound addition, 3 uL of rat liver microsomes (Molecular Toxicology, Boone, NC) at final concentration of 0.5 mg/mL and 1uL of Beta-Nicotinamide adenine dinucleotide 2-phosphate (NADPH) at final concentration of 0.5 mg/mL were transferred to the assay plate. The plates were incubated at 37 C for 16 hours. 1 uL of LiveBLAzer detection mixture was added to each well and the plates were incubated at room temperature in the dark for 2 h.

Structure (SMILES)	Potency
Cc1cccc(C)c1NC(=O)CN1CCCC1=O	inactive
C1CS1	inactive
N#CC(Cl)Cl	inactive
ClC1C(Cl)C(Cl)C(Cl)C(Cl)C1Cl (stereo not given)	inactive
O=C(CCl)CCl	inactive
c1ccc(N=NNc2ccccc2)cc1	inactive
CN(CCCC(=O)c1cccnc1)N=O	inactive
CCC(C)c1ccc(O)cc1 (stereo not given)	inactive
CCOP(=S)(OCC)Oc1cnc2ccccc2n1	inactive
[N-]=[N+]=[N-]	inactive
COc1ccc(C(CN(C)C)C2(O)CCCCC2)cc1 (stereo not given)	inactive
CC1(C)C(C=C(Cl)Cl)C1C(=O)OC(C#N)c1cccc(Oc2ccccc2)c1 (stereo not given)	inactive
C[N+](=O)[O-]	inactive
Cl/C=C\C[N+]12CN3CN(CN(C3)C1)C2	inactive
CCC[CH2][Sn]([Cl])([Cl])[CH2]CCC	inactive
CCOC(=O)C(C)OC(=O)c1cc(Oc2ccc(C(F)(F)F)cc2Cl)ccc1[N+](=O)[O-] (stereo not given)	inactive
Cc1cccc(N=Nc2ccc(N(C)C)cc2)c1	inactive
OCC1CO1 (stereo not given)	inactive
Nc1cnn(-c2ccccc2)c(=O)c1Cl	inactive
N#CCCCCC#N	inactive

Structure (SMILES)	Potency
C=C(C#N)CCC#N	inactive
N#CCCC#N	inactive
CSc1nnc(C(C)(C)C)c(=O)n1N	inactive
CCOC(=O)c1cncn1C(C)c1ccccc1 (stereo not given)	inactive
C=CCCl	inactive
Clc1cnc(Oc2ccc(Oc3ncc(Cl)cc3Cl)cc2)c(Cl)c1	inactive
CCCCCCCCCCCCCCCl	inactive
CN(C)C(=O)Nc1cccc(C(F)(F)F)c1	inactive
CNC(=O)O/N=C/C(C)(C)S(C)=O (stereo not given)	inactive
ClCCOCOCCCl	inactive
Cc1cnc(C2=NC(C)(C(C)C)C(=O)N2)c(C(=O)O)c1 (stereo not given)	inactive
[CH3][Sn]([Cl])([Cl])[Cl]	inactive
CC(C)CCCCCCOC(=O)c1ccccc1C(=O)OCCCCCCC(C)C	inactive
[O]=[Cr](=[O])([OH])[O][Cr](=[O])(=[O])[OH]	inactive
CCN(CCO)CCO	inactive
OCC(Cl)CCl (stereo not given)	inactive
C[C@]1(O)CC[C@H]2[C@@H]3CCC4=CC(=O)CC[C@]4(C)[C@@]3(F)[C@@H](O)C[C@@]21C	inactive
Oc1cc(Cl)ccc1Cl	inactive
C=C(C)CCl	inactive
O=C(Cl)CCl	inactive
